This note sets out measurements from ChEMBL document CHEMBL4513216, “Probing the Open Global Health Chemical Diversity Library for Multistage-Active Starting Points for Next-Generation Antimalarials” (ACS Infect Dis, 2020).

Hit rate of the full screen: of about 69,000 compounds, about 8,600 (12%) showed an effect of 50% or more. Only a selection was taken, and strong results are over-represented in it overall.

For the experiment, the system named is Plasmodium berghei. The experiment can be described thus: Screen against P. berghei liver stage (PbLuc), transformed with Luciferase, at 10uM. To be noted: tested at 10 uM. The experiment is classed as functional, HepG2.
As for `CCC(C)(C)C(=O)N1CCN(C2=NCC(C)S2)CC1` (centres undefined), the INHIBITION turned out to be -87.7%. As for `Cc1cc(N2CCN(C(=O)Cc3ccc4c(c3)OCO4)CC2)cc(C)n1`, the figure is 52.2%; as for `Cc1cc(NC(C)Cc2cccnc2)n2nccc2n1` (centres undefined), 23%. With `Cn1c2c(ccc1=O)CC(NC(=O)c1ccsc1)CC2` (centres undefined), the INHIBITION worked out at 49.4%. `CC(C)(C)c1n[nH]c(C2CN(C(=O)C3=COCCC3)CCO2)n1` (centres undefined): the INHIBITION is 40.2%. For `Cc1cc(C(=O)Nc2ccc(-c3nnc(N(C)C)o3)cc2)oc1C`, the INHIBITION was 22.1%. With `Cc1ccc(CN2CCc3[nH]nc(C(=O)N(C)C)c3C2)s1` the figure was 8.74%; with `Cc1nccn1C1CCCN(C(=O)c2cc(O)nc3ccccc23)C1` (centres undefined), 52.7%; with `Cc1csc2c(N3CCC(Cn4cc(C(C)(C)O)nn4)CC3)ncnc12`, 79.3%. For `Cc1cc(C)n(CC(=O)NC(Cc2ccsc2)c2ccccn2)c(=O)n1` (centres undefined), the INHIBITION is recorded as 54%. Turning to `Cc1ncccc1Oc1ncnc(N2CCCC(O)(CO)CC2)c1C` (centres undefined), the INHIBITION is on record as 36.7%. On to `N#Cc1ccc(C(=O)N2CC[C@H]3[C@@H]2CCC(=O)N3c2cccnc2)cc1`, for which the INHIBITION is given as 23.9%. With `CCCS(=O)(=O)N1C[C@H]2CC[C@@H](C1)N(Cc1cscn1)C2=O` the figure was 53.3%; with `CC(C)(C)c1nc2cc(NC(=O)Cn3ccc(=O)[nH]c3=O)ccc2o1`, 20%; with `c1cncc(CN2CC(Cc3nccc4cc[nH]c34)C2)c1`, 19.3%. With `Cc1ccc(CNC2CCc3nc(C(C)C)nn3C2)o1` (centres undefined) the figure was -17.7%. With `COCc1noc(Cn2c(C)cc(C(F)(F)F)cc2=O)n1`, the INHIBITION was 41.2%.

With `Cc1ccccc1-c1noc(-c2ccc(NCC3COCCO3)nc2)n1` (centres undefined), the INHIBITION is recorded as 32.3%.

As to `CCCc1n[nH]c(C2CN(Cc3nnc(C4CCC4)o3)CCO2)n1` (centres undefined), the INHIBITION is recorded as -25.8%. Regarding `CSCCC(=O)N1CCN(CC(C)(C)O)CC1`, the INHIBITION was found to be -94.3%. Turning to `CC(C)c1ncncc1C(=O)N1CCCN(Cc2ccccc2)CC1`, the INHIBITION is given as 14.1%. `COc1ccc2[nH]cc(C(=O)CNc3nc(C)cs3)c2c1`: the INHIBITION is -29.5%.

For `c1cc(CN2CCC3(CC2)CC(N2CCCC2)CO3)co1` (centres undefined), the INHIBITION came out at -4.82%. Turning to `CCn1ncc2c1CCCC2NCC1=Cc2ccccc2OC1` (centres undefined), the INHIBITION is 63.9%. In the case of `Cc1nc(C(=O)N2CCN(S(C)(=O)=O)CC2)c(-c2cccc(F)c2)s1`, the INHIBITION was found to be 17.7%. With `COCCN1CCC2(C1)c1ccccc1S(=O)(=O)N2Cc1ccccc1` (centres undefined) the figure was 15.3%. Regarding `NCC(=O)N1CCC2(CC1)CN(C(=O)Cc1ccc(Cl)cc1)CCO2`, the INHIBITION was -26.3%. Take `Cc1cccc(N2CCC(N3CCC4(CN(C)C(=O)O4)C3)CC2)c1C` (centres undefined): the INHIBITION is given as 64.4%. `Cc1cc(CN2C[C@@H]3COC[C@@H](C(=O)N4CCCCO4)[C@@H]3C2)oc1C`: the INHIBITION is listed as 33.4%. As for `NCC1Cc2cc(Oc3cc(F)c(CN4CCCC4)c(F)c3)ccc2O1` (centres undefined), the figure is 74%.

For the compound `COc1ccc(C(=O)N2CC[C@@]3(O)CCCC[C@H]3C2)cc1OC`, the INHIBITION is reported as 44.3%.

Consider `COc1ccc(-c2cc3nc(CCNC(=O)C4CC4)nn3cn2)cc1`, for which the INHIBITION was 8.915%. Regarding `COc1ncccc1C(=O)N1CC[C@H]2C[C@H](c3nnc(C)[nH]3)O[C@@H]2C1`, the INHIBITION is 15.4%.

Regarding `COc1ccccc1C1(O)CCCN(C(=O)c2cnc(SC)nc2)C1` (centres undefined), the INHIBITION amounted to 36.9%. On to `CC(NC(=O)NCCN1CCCC1)c1nncn1C` (centres undefined), for which the INHIBITION turned out to be 56.4%. With `Cc1cc(NC(=O)CN2CCCC2c2noc(C(C)C)n2)on1` (centres undefined) the figure was -7.31%; with `COCCN1CC[C@@H]2OC[C@H](C(=O)NCc3cccs3)C[C@@H]2C1`, 41.5%; with `c1cc(CN2CC[C@@H]3[C@@H](CO[C@H]3CN3CCOCC3)C2)cs1`, -20.1%. As for `Cc1c(C(=O)NCCCS(C)(=O)=O)cccc1-c1ccccn1`, the INHIBITION is -12.1%. As for `Cc1nc2cc(C3CCOCC3)nn2c(NCC2COCCO2)c1C` (centres undefined), the figure is 32.75%. On to `COCCNC(=O)c1cnc(N(C)C)nc1C`, for which the INHIBITION is reported as 14.2%. On to `Cc1ccccc1C(=O)N1CCC(n2nnc3cc(F)ccc32)CC1`, for which the INHIBITION is on record as -30.1%. As for `O=C(c1ccco1)N1CCO[C@@H]2CN(CC3CC3)CC[C@@H]2C1`, the INHIBITION was found to be 85.8%. With `CC1c2ncc(CN3CCN(C)CC3)n2CCN1Cc1ccccn1` (centres undefined) the figure was 53%; with `NS(=O)(=O)CCNC(=O)c1ccc(-c2ccc(F)cc2)cc1F`, -33.2%; with `CN(C)CC(=O)N1CCC2(CCc3cc(-c4cccnc4)ccc32)CC1`, 15.3%. Take `CN(C)CCOCc1cncc2c1CCN(C(=O)c1cscn1)C2`: the INHIBITION came out at 49.4%. As for `Cc1ccccc1C(=O)N1CCO[C@H]2[C@H](OCCN(C)C)CC[C@@H]21`, the figure is -0.371%; as for `CCC(C)(C)CC(=O)NC(C)C(=O)Nc1ccc(-n2cncn2)cc1` (centres undefined), 26%.

`Cc1nc(C(C)C)sc1C(=O)NCCSc1ccccn1`: the INHIBITION is -71.3%.

In the case of `CC1=CC[C@@H]2CN(C(=O)c3ccc(-c4cc[nH]n4)cc3)C[C@@H]2C1`, the INHIBITION was determined as -37.1%. For `O=C1CCC2(CCNCC2)CN1Cc1nncn1CCc1ccccc1`, the INHIBITION stood at 0.348%. With `CC(C)n1nc(CNc2ncccn2)c2c1CN(C1CCOCC1)CC2` the figure was -18.2%. With `Cc1nn(C)c2ncc(S(=O)(=O)N3CCCC(C(N)=O)C3)cc12` (centres undefined) the figure was 36.5%. With `NC(=O)CN1CCCC(c2cncc(Nc3ncccn3)n2)C1` (centres undefined) the figure was 59%. `Cn1cnnc1C1CCN(C(=O)CCCOc2ccccc2)CC1`: the INHIBITION is listed as 28.8%. As for `O=C(Cc1ccsc1)N1CCC(Cn2cc(CCO)nn2)CC1`, the INHIBITION was determined as 57.1%. With `CC(C)c1nc(-c2ccc(=O)[nH]n2)n(-c2ccc3c(c2)OCO3)n1` the figure was 25.5%. Take `CC(C)(C)C(O)CN1CCN(C(=O)c2ccc3c(c2)COC3)CC1` (centres undefined): the INHIBITION is 31.8%. For the compound `CN1CCCC(c2cccc(-c3cccc(Cl)c3)n2)C1` (centres undefined), the INHIBITION is recorded as 64.7%.

Take `CC(C)NC(=O)C1CCc2nnc(CNC(=O)c3cccnc3)n21` (centres undefined): the INHIBITION is given as -57.8%. Consider `Cc1ccc(N2CCC3(CC2)CNC(=O)CO3)nn1`, for which the INHIBITION came to 21.7%. Take `COc1ccc(CCCC(=O)N2CCCC(n3cncn3)C2)cc1` (centres undefined): the INHIBITION was found to be 54.8%.

With `Cc1nc(C)n(CC2CCCN(CCCOc3ccc(F)cc3)C2)n1` (centres undefined), the INHIBITION came to 40.2%.
